Source: PubChem BioAssay (NCATS)
Inconclusive results are not listed. Values without a mark were called inactive. The call rests on the fitted dose curve; in most records, active means well fitted inhibition curve with a large enough effect; inconclusive means small, poorly fitted or top-dose-only effect; inactive means no such curve, though single readings can be large or run the other way.

What follows are compounds tested against Retinaldehyde dehydrogenase 3 (Homo sapiens) (UniProt P47895) (assay: qHTS for Inhibitors of the Aldehyde Dehydrogenase Family (ALDH1A3) Primary screen (AID 2061315;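 further: plate controls were DMSO vehicle for no effect and reference inhibitor for full effect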)). Conditions: ALDH inhibition qHTS; series mostly up to 56 µM; activity change, negative = inhibition: at the top concentration.
With `Cc1cc(C(N)=O)ccc1-n1c(CCC(=O)O)ccc1-c1ccc(-n2ccnc2)cc1` the “activity change, negative = inhibition” value was -0.616%. With `O=C(O)Cc1cn([C@@H]2O[C@H](CO)[C@@H](O)[C@H](O)[C@H]2O[C@@H]2O[C@H](CO)[C@@H](O)[C@H](O)[C@H]2O)c2ccccc12` the “activity change, negative = inhibition” value was -11.2% [at 28 µM]. `CC1(C)CC[C@]2(C(=O)O[C@@H]3O[C@H](CO)[C@@H](O)[C@H](O)[C@H]3O)CC[C@]3(C)C(=CCC4[C@@]5(C)C[C@@H](O)[C@H](O)[C@@](C)(CO)C5CC[C@]43C)C2C1` (some centres undefined) was tested, and the “activity change, negative = inhibition” value was 15.3% [at 16.9 µM]. For `C=C1C(=O)OC2CC(COC(=O)C(C)C)=C(C(C)CCCOC(C)=O)[C@@H](OC(C)=O)C12` (some centres undefined), the “activity change, negative = inhibition” value was -11.1% [at 28 µM]. In the case of `C=C1[C@H](OC(C)=O)[C@H]2[C@@H](OC(=O)c3ccccc3)[C@@H](C)C[C@]2(O)[C@@H](OC(C)=O)[C@H](C)/C=C/C(C)(C)C(=O)[C@H](OC(C)=O)[C@H]1OC(C)=O`, the “activity change, negative = inhibition” value is reported as 8.69% [at 16.9 µM]. `C[C@@]12CC3(S(=O)(=O)O)OC(O1)[C@]1(COC(=O)c4ccccc4)[C@H]3C[C@]21O[C@@H]1O[C@H](CO)[C@@H](O)[C@H](O)[C@H]1O` was tested, and the “activity change, negative = inhibition” value was -6.86% [at 28 µM]. For `COc1cc(/C=C2\CC[C@H]3COC[C@@H](c4cc(F)c(F)c(F)c4)N3C2=O)ccc1-n1cnc(C)c1`, the “activity change, negative = inhibition” value was 0.466%. `CC(=O)O[C@@H]1[C@H](O[C@@H]2OC[C@](O)(CO)[C@H]2O)[C@@H](O[C@@H]2O[C@@H](C)[C@H](O)[C@@H](O[C@@H]3O[C@H](CO)[C@@H](O)[C@H](O)[C@H]3O)[C@H]2O)[C@H](OC(=O)[C@]23CCC(C)(C)C[C@H]2C2=CCC4[C@@]5(C)C[C@H](O)[C@H](O[C@@H]6O[C@H](C(=O)O)[C@@H](O)[C@H](O)[C@H]6O)[C@@](C)(C(=O)O)C5CC[C@@]4(C)[C@]2(C)CC3)O[C@@H]1C` (some centres undefined) was tested, and the activity change, negative = inhibition was -13.4% [at 11.2 µM]. In the case of `C1=Cc2ccccc2C(=C2CCN(CCCCc3nn[nH]n3)CC2)c2ccccc21`, the “activity change, negative = inhibition” value is reported as 25.4%. `CC(C)=CCCC1(C)Oc2cc3c(c4c2C2C(O4)C(C)(O)CCC21)CN(C(CCC(=O)O)C(=O)O)C3=O` (centres undefined) was tested, and the “activity change, negative = inhibition” value was 6.64% [at 28 µM]. `COc1cc2c(cc1OC)CC(=O)N(CCCNC[C@H]1Cc3cc(OC)c(OC)cc31)CC2` was tested, and the “activity change, negative = inhibition” value was -5.32%. With `COC(=O)[C@]1(C)CCC[C@@]2(C)[C@@H]3CC[C@@H]4C[C@@]3(CC[C@@H]21)C[C@H]4C(=O)O` the “activity change, negative = inhibition” value was 1.38%. With `CC1(C)CC[C@]2(C(=O)O[C@@H]3O[C@H](CO[C@@H]4O[C@H](CO)[C@@H](O)[C@H](O)[C@H]4O)[C@@H](O)[C@H](O[C@@H]4O[C@H](CO)[C@@H](O)[C@H](O)[C@H]4O)[C@H]3O)CC[C@]3(C)C(=CCC4[C@@]5(C)CC[C@H](O[C@@H]6OC[C@@H](O)[C@H](O)[C@H]6O)[C@@](C)(C(=O)O)C5CC[C@]43C)[C@@H]2C1` (some centres undefined) the “activity change, negative = inhibition” value was 15% [at 16.9 µM]. For `CC1(C)CCCC2(C)C1C(=O)C=C(C(=O)O)C2(O)C(=O)O` (centres undefined), the “activity change, negative = inhibition” value was -4.9%. For `CCN(CC)c1ccc2c(O)c(C=Nc3ccc(CC(=O)O)c(-c4c5c(nc6ccccc46)CCC(C(=O)NN)C5)c3)c(=O)oc2c1` (centres undefined), the “activity change, negative = inhibition” value was -6.12%. With `COc1ccc(/C=C/C(=O)O[C@@H]2[C@@H](O[C@@H]3O[C@H](CO)[C@@H](O)[C@H](O)[C@H]3O)[C@@H](O)[C@H](O[C@H]3C4C=CO[C@@H](O[C@@H]5O[C@H](CO)[C@@H](O)[C@H](O)[C@H]5O)C4[C@@]4(CO)O[C@@H]34)O[C@H]2C)cc1` (some centres undefined) the “activity change, negative = inhibition” value was -7.15% [at 16.9 µM]. `CC(C)=CCC[C@](C)(O[C@@H]1O[C@H](CO[C@@H]2O[C@@H](CO)[C@H](O)[C@H]2O[C@@H]2OC[C@@H](O)[C@H](O)[C@H]2O)[C@@H](O)[C@H](O)[C@H]1O)[C@H]1CC[C@]2(C)[C@@H]1[C@H](O)CC1[C@@]3(C)CC[C@H](O[C@@H]4O[C@H](CO)[C@@H](O)[C@H](O)[C@H]4O[C@@H]4O[C@H](CO)[C@@H](O)[C@H](O)[C@H]4O)C(C)(C)C3CC[C@]12C` (some centres undefined) gave an activity change, negative = inhibition of 19.1% [at 11.2 µM]. For `Cc1ccc(C)c(NC(=O)[C@@H]2CCCN2S(=O)(=O)c2cccc3cccnc23)c1`, the “activity change, negative = inhibition” value was 0.352%. In the case of `C=CC1(C)CC(O)C(C(=C)C(=O)OC)C(O)C1C(=C)CO` (centres undefined), the “activity change, negative = inhibition” value is reported as 15.2%. In the case of `COc1cc(C(=O)OC[C@@]2(O)CO[C@@H](O[C@H]3[C@H](Oc4ccc(C(=O)O)cc4OC)O[C@H](CO)[C@@H](O)[C@@H]3O)[C@@H]2O)ccc1O`, the “activity change, negative = inhibition” value is reported as -11.8% [at 16.9 µM]. In the case of `O=C(/C=C/c1ccc(O)cc1)O[C@H]1[C@H](OC2CCCCC2O)O[C@H](CO)[C@@H](O)[C@@H]1O` (some centres undefined), the “activity change, negative = inhibition” value is reported as -26.8% [at 28 µM]. `O=C(Nc1ccc(N(Cc2ccsc2)C(=O)Cn2nnc3ccccc32)cc1)C1CC1` was tested, and the “activity change, negative = inhibition” value was -3.38%. With `CC1CC(=O)C2=C(O1)OC1(C)CCC3C(C)(C)C=CC(=O)C3(C)C1C2` (centres undefined) the “activity change, negative = inhibition” value was -27.9%. `OC[C@H]1O[C@@H](OCCc2ccccc2)[C@H](O)[C@@H](O)[C@@H]1O` was tested, and the “activity change, negative = inhibition” value was 16.4%. For `Nc1nc(O)c(C2=C3C(=Nc4ccccc43)C(=O)NCC2)[nH]1`, the “activity change, negative = inhibition” value was -1.44%. With `COC(=O)C1=CO[C@@H](O[C@@H]2O[C@H](CO)[C@@H](O)[C@H](O)[C@H]2O)[C@H]2[C@@H]1[C@H](O)C[C@]2(C)O` the “activity change, negative = inhibition” value was -0.189% [at 28 µM]. For `CCOc1ccc(-c2nn3ncccc3c2-c2ccc(S(C)(=O)=O)cc2)cc1`, the “activity change, negative = inhibition” value was 14.8%. `CC1(C)OC[C@H](NC(=O)Nc2ccc(Br)cc2Br)[C@H](c2ccccc2)O1` was tested, and the “activity change, negative = inhibition” value was -8.16%. `CC1CCC2(CO)C(C(=O)O)=CCCC2C1(C)CCc1ccoc1` (centres undefined) was tested, and the “activity change, negative = inhibition” value was 3.7%.
